According to the supplement of paper PMC11732987, “Enantioselective OTUD7B fragment discovery through chemoproteomics screening and high-throughput optimisation” (Communications Chemistry, 2025):

What was measured:
Test in all cases: log2 ratio of Biotin-Ahx-Ub-VS probe labelling (fragment/DMSO); higher = less target engagement (more negative = stronger competition), active = hit call of the paper (q ≤ 0.05, log2 ratio ≤ -1)
Conditions in all cases: compound concentration: 200 uM; treatment time: 3 h
USP42 = target: T1, USP42 (UniProt Q9H9J4)
T1 sequence (whole entry): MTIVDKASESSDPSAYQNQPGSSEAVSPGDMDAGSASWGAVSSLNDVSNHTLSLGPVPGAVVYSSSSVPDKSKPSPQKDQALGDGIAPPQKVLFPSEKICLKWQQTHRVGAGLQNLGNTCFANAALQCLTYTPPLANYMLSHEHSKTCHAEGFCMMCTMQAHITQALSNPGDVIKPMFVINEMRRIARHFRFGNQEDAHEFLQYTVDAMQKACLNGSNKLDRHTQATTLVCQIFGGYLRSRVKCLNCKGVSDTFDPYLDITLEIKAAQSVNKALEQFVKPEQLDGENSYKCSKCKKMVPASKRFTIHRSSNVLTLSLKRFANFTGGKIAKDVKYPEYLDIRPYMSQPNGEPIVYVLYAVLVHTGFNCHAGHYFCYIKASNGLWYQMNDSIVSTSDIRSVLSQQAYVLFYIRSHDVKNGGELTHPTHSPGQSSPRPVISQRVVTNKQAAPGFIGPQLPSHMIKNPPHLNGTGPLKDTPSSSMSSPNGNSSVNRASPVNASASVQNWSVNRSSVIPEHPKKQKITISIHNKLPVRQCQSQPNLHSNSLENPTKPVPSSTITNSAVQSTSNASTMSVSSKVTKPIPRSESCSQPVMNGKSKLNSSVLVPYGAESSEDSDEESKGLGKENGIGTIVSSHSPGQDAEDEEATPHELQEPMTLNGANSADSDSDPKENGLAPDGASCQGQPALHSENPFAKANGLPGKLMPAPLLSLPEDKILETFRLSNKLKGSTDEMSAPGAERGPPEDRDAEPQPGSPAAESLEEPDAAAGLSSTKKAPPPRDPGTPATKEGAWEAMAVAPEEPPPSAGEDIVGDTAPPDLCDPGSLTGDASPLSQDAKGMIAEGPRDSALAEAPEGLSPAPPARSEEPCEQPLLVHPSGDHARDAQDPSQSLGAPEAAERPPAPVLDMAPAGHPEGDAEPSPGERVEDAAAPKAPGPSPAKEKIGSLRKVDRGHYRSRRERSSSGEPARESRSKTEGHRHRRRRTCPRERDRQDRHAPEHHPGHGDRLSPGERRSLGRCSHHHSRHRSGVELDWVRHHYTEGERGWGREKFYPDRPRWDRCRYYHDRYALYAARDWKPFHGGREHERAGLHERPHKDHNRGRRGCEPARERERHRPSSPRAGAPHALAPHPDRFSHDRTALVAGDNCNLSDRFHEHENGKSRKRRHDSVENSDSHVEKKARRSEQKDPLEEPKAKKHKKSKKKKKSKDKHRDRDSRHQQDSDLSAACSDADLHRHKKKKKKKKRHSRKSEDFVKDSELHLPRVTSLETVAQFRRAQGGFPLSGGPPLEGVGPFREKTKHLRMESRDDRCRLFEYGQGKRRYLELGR
In short: (§1)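 HEK293T lysate, 495 µg per sample in Tris/CHAPS/IGEPAL buffer with protease inhibitors, was treated in triplicate with fragment at 200 µM or vehicle for 3 h and then with Biotin-Ahx-Ub-VS at 0.5 µM final for 1 h. Labelled DUBs were NeutrAvidin-enriched, digested with LysC and trypsin, and run by diaPASEF LC-MS/MS. Spectronaut label-free quantities were global-median-normalised, and values are average log2 fragment/vehicle ratios by unpaired t-test on proteins with ≥2 unique peptides.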

USP46 = USP46 (UniProt P62068)
In short: as §1

USP47 = target: T2, USP47 (UniProt Q96K76)
T2 sequence (whole entry): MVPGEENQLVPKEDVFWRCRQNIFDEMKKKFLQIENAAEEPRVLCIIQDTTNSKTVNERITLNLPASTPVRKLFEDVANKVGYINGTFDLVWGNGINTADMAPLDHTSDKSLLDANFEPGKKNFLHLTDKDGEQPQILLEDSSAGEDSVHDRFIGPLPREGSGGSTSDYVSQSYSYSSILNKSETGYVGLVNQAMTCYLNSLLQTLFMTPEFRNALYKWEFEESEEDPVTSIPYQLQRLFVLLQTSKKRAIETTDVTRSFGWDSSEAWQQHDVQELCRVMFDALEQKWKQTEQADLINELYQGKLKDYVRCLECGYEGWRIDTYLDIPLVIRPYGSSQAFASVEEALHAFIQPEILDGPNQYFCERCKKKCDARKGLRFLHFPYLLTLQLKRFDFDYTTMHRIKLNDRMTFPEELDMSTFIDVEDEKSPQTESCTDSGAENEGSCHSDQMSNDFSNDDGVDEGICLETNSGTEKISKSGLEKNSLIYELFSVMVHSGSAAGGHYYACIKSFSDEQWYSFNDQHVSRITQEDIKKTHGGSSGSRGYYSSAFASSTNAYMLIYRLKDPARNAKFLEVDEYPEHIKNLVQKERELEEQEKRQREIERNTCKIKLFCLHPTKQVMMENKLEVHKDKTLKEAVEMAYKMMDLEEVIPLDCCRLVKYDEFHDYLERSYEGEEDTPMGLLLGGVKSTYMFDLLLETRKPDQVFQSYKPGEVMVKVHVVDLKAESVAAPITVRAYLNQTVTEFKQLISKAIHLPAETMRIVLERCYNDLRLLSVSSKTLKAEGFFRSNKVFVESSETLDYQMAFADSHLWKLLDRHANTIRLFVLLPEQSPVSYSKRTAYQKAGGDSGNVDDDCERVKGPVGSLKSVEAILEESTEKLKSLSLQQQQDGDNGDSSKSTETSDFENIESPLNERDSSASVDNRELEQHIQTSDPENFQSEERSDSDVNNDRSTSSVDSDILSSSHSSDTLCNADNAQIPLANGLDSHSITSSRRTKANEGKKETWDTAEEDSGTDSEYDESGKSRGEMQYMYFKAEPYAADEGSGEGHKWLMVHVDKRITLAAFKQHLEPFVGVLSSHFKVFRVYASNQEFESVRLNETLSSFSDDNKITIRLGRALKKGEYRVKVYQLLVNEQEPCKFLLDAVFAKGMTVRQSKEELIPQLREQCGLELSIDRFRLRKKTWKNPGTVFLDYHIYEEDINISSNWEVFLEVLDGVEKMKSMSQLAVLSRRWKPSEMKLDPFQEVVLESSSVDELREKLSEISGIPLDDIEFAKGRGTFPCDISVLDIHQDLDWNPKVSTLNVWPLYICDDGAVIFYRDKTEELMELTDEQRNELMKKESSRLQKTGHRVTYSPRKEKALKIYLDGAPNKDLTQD
In short: as §1

USP48 = target: T3, USP48 (UniProt Q86UV5)
T3 sequence (whole entry): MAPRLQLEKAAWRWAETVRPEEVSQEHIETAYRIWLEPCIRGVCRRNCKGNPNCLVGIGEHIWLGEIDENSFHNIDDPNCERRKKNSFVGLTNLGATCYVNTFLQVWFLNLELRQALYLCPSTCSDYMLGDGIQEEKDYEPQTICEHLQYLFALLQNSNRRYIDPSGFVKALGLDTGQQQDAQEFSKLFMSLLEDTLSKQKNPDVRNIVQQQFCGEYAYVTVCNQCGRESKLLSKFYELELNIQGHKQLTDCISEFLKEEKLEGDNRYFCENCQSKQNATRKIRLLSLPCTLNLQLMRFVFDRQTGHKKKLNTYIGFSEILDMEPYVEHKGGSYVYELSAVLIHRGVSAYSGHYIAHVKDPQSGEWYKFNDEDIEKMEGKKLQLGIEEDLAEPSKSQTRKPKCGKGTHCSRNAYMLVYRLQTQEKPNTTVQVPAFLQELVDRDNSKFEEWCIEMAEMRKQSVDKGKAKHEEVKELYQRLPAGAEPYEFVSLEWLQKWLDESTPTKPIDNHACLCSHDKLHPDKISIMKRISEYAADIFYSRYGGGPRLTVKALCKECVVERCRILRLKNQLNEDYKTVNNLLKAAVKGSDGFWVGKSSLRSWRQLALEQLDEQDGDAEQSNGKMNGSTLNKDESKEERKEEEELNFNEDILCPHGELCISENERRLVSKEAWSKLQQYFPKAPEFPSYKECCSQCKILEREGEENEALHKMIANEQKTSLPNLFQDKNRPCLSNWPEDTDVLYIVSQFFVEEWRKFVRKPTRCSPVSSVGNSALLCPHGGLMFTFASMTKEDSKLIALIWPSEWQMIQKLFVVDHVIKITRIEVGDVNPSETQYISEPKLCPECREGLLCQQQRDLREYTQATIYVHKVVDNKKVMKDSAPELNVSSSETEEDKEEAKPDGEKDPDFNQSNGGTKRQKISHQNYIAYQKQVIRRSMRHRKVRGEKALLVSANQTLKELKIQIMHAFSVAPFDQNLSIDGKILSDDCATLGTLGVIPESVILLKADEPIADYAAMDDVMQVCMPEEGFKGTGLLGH
In short: as §1

USP5 = target: T4, USP5 (UniProt P45974)
T4 sequence (whole entry): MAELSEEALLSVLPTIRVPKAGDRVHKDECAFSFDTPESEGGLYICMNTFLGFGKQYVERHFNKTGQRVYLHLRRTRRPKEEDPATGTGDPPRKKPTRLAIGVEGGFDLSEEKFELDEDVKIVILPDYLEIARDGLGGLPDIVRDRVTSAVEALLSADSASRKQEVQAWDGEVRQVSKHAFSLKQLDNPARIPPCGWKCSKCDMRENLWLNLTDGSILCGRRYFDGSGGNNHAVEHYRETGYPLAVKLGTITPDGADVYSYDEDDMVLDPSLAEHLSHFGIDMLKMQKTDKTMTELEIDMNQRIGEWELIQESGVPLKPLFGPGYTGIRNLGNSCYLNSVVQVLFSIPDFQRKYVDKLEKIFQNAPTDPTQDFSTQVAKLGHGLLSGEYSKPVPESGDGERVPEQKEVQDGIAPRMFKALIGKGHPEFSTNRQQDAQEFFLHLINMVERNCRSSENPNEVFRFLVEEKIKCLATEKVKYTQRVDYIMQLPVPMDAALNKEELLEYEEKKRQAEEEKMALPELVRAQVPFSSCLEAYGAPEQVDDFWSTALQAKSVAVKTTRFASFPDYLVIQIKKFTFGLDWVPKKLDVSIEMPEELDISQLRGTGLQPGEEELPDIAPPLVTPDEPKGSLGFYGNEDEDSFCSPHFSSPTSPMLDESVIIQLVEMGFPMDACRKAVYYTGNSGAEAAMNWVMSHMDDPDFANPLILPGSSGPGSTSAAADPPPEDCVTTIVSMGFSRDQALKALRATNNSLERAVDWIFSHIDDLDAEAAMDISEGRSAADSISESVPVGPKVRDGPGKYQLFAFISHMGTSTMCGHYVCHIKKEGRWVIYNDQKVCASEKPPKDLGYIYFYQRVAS
In short: as §1

USP54 = USP54 (UniProt Q70EL1)
In short: as §1

USP7 = USP7 (UniProt Q93009)
In short: as §1

USP8 = target: T5, USP8 (UniProt P40818)
T5 sequence (whole entry): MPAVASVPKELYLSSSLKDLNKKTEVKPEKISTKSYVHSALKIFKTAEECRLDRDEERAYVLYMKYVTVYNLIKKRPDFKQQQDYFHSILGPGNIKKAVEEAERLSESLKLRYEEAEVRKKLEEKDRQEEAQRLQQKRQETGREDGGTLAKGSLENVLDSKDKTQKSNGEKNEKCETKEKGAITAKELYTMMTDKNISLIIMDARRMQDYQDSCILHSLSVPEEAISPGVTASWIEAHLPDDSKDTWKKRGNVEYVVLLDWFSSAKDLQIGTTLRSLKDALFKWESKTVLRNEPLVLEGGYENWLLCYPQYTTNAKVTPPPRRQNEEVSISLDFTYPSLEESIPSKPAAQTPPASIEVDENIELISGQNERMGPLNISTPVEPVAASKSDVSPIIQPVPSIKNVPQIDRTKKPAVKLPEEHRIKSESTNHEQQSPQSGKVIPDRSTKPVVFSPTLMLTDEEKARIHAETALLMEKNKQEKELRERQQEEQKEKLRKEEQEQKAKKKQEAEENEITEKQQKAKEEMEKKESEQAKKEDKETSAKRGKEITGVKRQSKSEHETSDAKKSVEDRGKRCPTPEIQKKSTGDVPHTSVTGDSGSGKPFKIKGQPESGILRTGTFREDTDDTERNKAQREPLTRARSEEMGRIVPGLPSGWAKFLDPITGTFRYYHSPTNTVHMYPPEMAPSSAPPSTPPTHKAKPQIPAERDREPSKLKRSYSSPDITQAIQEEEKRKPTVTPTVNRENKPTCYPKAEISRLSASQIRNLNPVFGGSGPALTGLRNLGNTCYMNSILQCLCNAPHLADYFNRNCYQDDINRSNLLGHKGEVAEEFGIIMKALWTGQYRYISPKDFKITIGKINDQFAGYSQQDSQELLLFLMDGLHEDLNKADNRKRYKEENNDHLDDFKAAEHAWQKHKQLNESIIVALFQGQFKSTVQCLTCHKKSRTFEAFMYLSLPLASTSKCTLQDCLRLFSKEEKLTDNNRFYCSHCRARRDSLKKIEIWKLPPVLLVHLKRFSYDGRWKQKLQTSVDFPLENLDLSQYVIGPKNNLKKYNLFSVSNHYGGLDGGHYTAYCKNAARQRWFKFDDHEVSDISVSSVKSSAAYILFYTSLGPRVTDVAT
In short: as §1

USP9X = USP9X (UniProt Q93008)
In short: as §1

UniProt O00487 = target: UniProt O00487
In short: as §1

Measured: log2 ratio of Biotin-Ahx-Ub-VS probe labelling

Chain of USP9X (Q93008 whole entry): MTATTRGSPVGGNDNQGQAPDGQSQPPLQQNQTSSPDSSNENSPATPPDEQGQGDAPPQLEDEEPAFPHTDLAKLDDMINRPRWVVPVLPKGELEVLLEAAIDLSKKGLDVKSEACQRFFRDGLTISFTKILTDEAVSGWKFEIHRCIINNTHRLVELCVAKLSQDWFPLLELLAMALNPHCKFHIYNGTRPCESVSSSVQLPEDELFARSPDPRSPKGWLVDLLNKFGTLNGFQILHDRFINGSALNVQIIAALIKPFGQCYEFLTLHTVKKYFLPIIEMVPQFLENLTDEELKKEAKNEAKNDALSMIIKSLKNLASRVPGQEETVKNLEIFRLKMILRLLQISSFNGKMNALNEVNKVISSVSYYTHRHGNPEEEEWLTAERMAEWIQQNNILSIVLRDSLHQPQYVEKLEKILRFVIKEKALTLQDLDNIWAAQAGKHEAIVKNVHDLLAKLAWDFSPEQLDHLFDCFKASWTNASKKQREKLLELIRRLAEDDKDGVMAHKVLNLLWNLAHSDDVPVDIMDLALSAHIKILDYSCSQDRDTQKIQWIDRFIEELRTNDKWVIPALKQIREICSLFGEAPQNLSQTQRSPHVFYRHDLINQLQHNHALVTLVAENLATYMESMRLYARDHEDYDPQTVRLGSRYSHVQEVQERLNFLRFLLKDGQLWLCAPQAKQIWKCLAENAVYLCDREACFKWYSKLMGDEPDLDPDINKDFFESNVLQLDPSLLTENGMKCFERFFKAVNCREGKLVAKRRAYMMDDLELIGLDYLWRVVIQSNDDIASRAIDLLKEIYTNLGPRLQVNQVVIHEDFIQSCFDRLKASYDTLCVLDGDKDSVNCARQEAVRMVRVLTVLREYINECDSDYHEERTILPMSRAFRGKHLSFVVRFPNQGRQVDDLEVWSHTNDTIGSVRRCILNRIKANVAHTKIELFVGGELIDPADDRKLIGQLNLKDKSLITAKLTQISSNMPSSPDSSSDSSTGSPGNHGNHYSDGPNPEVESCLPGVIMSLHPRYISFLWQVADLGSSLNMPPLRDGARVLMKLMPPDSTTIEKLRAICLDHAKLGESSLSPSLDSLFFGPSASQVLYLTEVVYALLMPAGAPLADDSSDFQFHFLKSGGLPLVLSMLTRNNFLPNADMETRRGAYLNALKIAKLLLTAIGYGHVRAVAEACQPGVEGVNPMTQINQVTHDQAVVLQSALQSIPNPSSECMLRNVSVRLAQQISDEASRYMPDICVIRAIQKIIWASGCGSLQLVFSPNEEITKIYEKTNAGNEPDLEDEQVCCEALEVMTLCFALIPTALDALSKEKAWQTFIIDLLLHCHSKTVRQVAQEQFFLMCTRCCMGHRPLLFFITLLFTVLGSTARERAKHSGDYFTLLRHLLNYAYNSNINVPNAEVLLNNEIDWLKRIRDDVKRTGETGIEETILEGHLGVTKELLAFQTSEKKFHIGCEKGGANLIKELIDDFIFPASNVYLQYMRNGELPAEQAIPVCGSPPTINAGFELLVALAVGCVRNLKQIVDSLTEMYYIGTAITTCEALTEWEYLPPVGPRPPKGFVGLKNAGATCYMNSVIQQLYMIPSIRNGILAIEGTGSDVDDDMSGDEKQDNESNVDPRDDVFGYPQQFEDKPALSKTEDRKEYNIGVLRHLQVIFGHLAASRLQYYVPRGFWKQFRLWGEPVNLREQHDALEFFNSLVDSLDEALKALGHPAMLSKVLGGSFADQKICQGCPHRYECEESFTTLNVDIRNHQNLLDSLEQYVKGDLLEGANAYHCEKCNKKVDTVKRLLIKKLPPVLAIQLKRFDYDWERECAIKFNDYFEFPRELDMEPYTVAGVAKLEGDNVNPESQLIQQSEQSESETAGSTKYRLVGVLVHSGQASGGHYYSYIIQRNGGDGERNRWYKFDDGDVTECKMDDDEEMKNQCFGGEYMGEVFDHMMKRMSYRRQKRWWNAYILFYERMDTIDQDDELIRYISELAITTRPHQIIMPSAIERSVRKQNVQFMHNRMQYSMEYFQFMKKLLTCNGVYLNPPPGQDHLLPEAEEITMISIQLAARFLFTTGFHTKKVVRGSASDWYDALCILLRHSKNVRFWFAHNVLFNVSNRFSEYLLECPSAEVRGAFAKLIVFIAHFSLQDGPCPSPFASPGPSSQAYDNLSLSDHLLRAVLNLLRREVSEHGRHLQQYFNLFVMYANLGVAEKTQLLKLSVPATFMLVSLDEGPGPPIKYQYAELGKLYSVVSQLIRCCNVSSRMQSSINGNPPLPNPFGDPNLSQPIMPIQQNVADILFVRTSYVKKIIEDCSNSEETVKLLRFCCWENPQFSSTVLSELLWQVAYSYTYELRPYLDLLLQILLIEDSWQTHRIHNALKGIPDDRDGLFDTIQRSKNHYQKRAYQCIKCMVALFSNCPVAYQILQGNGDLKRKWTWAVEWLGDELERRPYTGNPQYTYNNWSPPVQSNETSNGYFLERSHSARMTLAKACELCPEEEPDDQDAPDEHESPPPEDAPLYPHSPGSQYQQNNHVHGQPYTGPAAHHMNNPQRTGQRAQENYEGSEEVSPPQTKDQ
Chain of USP7 (Q93009 whole entry, looked up): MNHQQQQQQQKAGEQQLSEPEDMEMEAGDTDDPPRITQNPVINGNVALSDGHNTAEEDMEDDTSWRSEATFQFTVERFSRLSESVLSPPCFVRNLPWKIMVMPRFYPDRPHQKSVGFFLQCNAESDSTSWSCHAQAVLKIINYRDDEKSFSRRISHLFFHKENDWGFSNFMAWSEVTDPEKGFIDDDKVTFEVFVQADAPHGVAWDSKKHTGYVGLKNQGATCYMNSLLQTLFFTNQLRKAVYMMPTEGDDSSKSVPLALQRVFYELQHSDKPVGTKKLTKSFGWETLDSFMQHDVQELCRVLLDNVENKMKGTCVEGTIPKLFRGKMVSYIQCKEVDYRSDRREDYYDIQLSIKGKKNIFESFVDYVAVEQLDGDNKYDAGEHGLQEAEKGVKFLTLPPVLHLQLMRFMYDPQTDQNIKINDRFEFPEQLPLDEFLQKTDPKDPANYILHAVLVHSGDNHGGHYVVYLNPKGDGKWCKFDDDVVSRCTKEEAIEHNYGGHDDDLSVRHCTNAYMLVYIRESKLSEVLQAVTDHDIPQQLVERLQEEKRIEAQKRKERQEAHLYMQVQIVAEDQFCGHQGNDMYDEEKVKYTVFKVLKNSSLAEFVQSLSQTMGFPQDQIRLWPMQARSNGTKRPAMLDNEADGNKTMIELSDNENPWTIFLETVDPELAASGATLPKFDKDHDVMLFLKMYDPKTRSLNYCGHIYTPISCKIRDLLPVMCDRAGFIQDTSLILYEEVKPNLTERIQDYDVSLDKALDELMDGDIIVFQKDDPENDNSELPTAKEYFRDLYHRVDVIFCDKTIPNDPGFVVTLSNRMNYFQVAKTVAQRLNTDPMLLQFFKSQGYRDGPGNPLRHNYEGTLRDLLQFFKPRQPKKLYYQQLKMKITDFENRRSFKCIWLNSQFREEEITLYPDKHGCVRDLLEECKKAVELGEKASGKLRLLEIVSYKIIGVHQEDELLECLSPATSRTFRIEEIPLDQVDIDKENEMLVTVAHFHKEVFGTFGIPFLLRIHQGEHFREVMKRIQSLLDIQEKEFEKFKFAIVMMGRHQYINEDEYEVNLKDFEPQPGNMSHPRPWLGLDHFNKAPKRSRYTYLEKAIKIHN
Chain of USP46 (P62068 whole entry): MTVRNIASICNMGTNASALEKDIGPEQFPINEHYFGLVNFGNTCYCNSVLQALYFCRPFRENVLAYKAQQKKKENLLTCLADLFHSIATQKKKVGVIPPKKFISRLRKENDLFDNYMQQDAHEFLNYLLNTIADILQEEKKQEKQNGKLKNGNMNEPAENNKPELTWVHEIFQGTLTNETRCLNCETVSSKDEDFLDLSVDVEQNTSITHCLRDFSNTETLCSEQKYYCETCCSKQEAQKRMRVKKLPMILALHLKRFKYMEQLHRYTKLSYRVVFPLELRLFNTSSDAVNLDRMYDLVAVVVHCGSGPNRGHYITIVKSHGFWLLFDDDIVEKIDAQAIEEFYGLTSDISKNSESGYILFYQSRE
Chain of UniProt O00487 (O00487 whole entry): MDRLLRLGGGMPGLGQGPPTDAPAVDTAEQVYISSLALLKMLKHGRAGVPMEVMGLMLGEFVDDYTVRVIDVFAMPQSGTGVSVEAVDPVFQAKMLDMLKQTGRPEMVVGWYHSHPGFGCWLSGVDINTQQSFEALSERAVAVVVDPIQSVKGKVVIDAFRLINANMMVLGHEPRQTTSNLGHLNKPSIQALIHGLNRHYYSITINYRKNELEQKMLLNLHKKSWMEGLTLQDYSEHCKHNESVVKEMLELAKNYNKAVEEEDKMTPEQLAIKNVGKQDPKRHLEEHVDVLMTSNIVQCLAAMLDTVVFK

COc1ccc(-c2csc(NC(=O)CCl)n2)cc1
inactive: USP42 -0.269 | USP46 -0.355 | USP47 -0.0139 | USP48 -0.611 | USP5 0.0191 | USP54 0.204 | USP7 -0.576 | USP8 -0.316 | USP9X -0.66 | UniProt O00487 -0.101

Cc1cc(Cl)ccc1NC(=O)CCl
inactive: USP42 -0.0727 | USP46 -0.0701 | USP47 -0.176 | USP48 -0.173 | USP5 -0.0552 | USP54 -0.075 | USP7 -0.304 | USP8 0.0468 | USP9X -0.0827 | UniProt O00487 -0.165
